# Test results: the supplement of paper PMC8728848
# The entries come from a sample that favours the strongest signals as a whole.
# B1: PX9961U-pdi-543-24-543 (Parabacteroides distasonis) (protein)
# chain: EEPVGEFLPGQVESEENIEGIVTGAYAVLDGYYASDAINSGCSNWQFGDVVSDDAYKGGGGTGDQNQIHLMEIFNANPTGIDFEARWAALYEGIKRCNQAIRLLNGSEVKNKEQRLAEMRFLRGHYYFNLKIIYNQIPWIDETLVDPNEYNKKSNIEFSSDQLWEKILEEFSAAYKVLPESQADYGRPTKMAARAYMAKVYLYQSKWKECLEACDEVIQSGKYELFPDFRNVFLPENDNCSEIIFAIQLSINDGSPNNENGSYGDRLLPPGGPYPVYGFLRPTQNLVNAYKTDVKGLPYNDGKDVSENDYVDVRLDHTLARPNIPFMDVQLYDWTPREASVYGPYSPKKRLVSLNSTYYSPIWPYVNALNFYVIRYADLLLWRAEAAIETGDLETGRKYINMIRERAKNTQHVKTMDQSQDAANYKVGVYDEPFKSKNEAVQALRMERRLEMAHEGIRFFDLVRWGVADEVINAYIAKEKVFRSHLQNAHFVKGKHEYFPIPQSMIDICGTEVMKQNPGY
# Key:
# Test in all cases: glycan array binding signal (z-score within array); higher = stronger binding
# Conditions in all cases: glycan notation: IUPAC condensed, linker removed
# [1] = molecular target: Fuc(a1-2)Gal(b1-3)GalNAc(b1-4)[Neu5Ac(a2-3)]Gal(b1-4)Glc
# In short: (§1)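 The Consortium for Functional Glycomics database supplied 3228 glycan arrays, of which those lacking an available protein sequence were dropped. The binding signal, a within-array Z-score, was averaged across arrays of the same protein sequence and across linkers. Negative scores can be read as non-binding.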
# Fuc(a1-2)Gal(b1-3)GlcNAc = molecular target: Fuc(a1-2)Gal(b1-3)GlcNAc
# In short: as §1
# [2] = molecular target: Fuc(a1-2)Gal(b1-3)GlcNAc(b1-2)Man(a1-3)[Fuc(a1-2)Gal(b1-3)GlcNAc(b1-2)Man(a1-6)]Man(b1-4)GlcNAc(b1-4)GlcNAc
# In short: as §1
# [3] = molecular target: Fuc(a1-2)Gal(b1-4)GlcNAc(b1-3)Gal(b1-4)GlcNAc
# In short: as §1
# [4] = molecular target: Fuc(a1-2)Gal(b1-4)GlcNAc(b1-3)Gal(b1-4)GlcNAc(b1-2)Man(a1-3)[Fuc(a1-2)Gal(b1-4)GlcNAc(b1-3)Gal(b1-4)GlcNAc(b1-2)Man(a1-6)]Man(b1-4)GlcNAc(b1-4)GlcNAc
# In short: as §1
# [5] = molecular target: Fuc(a1-2)Gal(b1-4)[Fuc(a1-3)]GlcNAc(b1-3)GalNAc
# In short: as §1
# [6] = molecular target: Fuc(a1-2)Gal6S(b1-4)Glc6S
# In short: as §1
# [7] = molecular target: Fuc(a1-2)[Gal(a1-3)]Gal(b1-4)GlcNAc(b1-2)Man(a1-3)[Fuc(a1-2)[Gal(a1-3)]Gal(b1-4)GlcNAc(b1-2)Man(a1-6)]Man(b1-4)GlcNAc(b1-4)GlcNAc
# In short: as §1
# [8] = molecular target: Fuc(a1-2)[Gal(a1-4)]Gal(b1-4)GlcNAc
# In short: as §1
# [9] = molecular target: Gal(a1-3)Gal(b1-3)[Fuc(a1-4)]GlcNAc(b1-2)Man(a1-3)[Gal(a1-3)Gal(b1-3)[Fuc(a1-4)]GlcNAc(b1-2)Man(a1-6)]Man(b1-4)GlcNAc(b1-4)GlcNAc
# In short: as §1
# Gal(a1-3)Gal(b1-4)Glc = molecular target: Gal(a1-3)Gal(b1-4)Glc
# In short: as §1
# [10] = molecular target: Gal(a1-3)Gal(b1-4)[Fuc(a1-3)]GlcNAc
# In short: as §1
# Gal(a1-3)GalNAc = molecular target: Gal(a1-3)GalNAc
# In short: as §1
# [11] = molecular target: Gal(a1-4)Gal(b1-3)GlcNAc(b1-2)Man(a1-3)[Gal(a1-4)Gal(b1-3)GlcNAc(b1-2)Man(a1-6)]Man(b1-4)GlcNAc(b1-4)GlcNAc
# In short: as §1
# [12] = molecular target: Gal(a1-4)Gal(b1-4)GlcNAc(b1-2)Man(a1-3)[Gal(a1-4)Gal(b1-4)GlcNAc(b1-2)Man(a1-6)]Man(b1-4)GlcNAc(b1-4)GlcNAc
# In short: as §1
# [13] = molecular target: Gal(a1-4)Gal(b1-4)GlcNAc(b1-3)Gal(b1-4)Glc
# In short: as §1
# Gal(b1-3)GlcNAc = molecular target: Gal(b1-3)GlcNAc
# In short: as §1
# [14] = molecular target: Gal(b1-3)GlcNAc(b1-3)Gal(b1-4)GlcNAc(b1-3)Gal(b1-4)GlcNAc(b1-2)[Gal(b1-3)GlcNAc(b1-3)Gal(b1-4)GlcNAc(b1-3)Gal(b1-4)GlcNAc(b1-6)]Man(a1-6)[Gal(b1-3)GlcNAc(b1-3)Gal(b1-4)GlcNAc(b1-3)Gal(b1-4)GlcNAc(b1-2)Man(a1-3)]Man(b1-4)GlcNAc(b1-4)[Fuc(a1-6)]GlcNAc
# In short: as §1
# [15] = molecular target: Gal(b1-3)GlcNAc(b1-3)GalNAc
# In short: as §1
# [16] = molecular target: Gal(b1-3)[Fuc(a1-4)]GlcNAc(b1-6)GalNAc
# In short: as §1
# [17] = molecular target: Gal(b1-4)GlcNAc(b1-3)Gal(b1-4)GlcNAc(b1-3)Gal(b1-4)GlcNAc(b1-2)[Gal(b1-4)GlcNAc(b1-3)Gal(b1-4)GlcNAc(b1-3)Gal(b1-4)GlcNAc(b1-6)]Man(a1-6)[Gal(b1-4)GlcNAc(b1-3)Gal(b1-4)GlcNAc(b1-3)Gal(b1-4)GlcNAc(b1-2)Man(a1-3)]Man(b1-4)GlcNAc(b1-4)[Fuc(a1-6)]GlcNAc
# In short: as §1
# [18] = molecular target: Gal(b1-4)GlcNAc(b1-3)Gal(b1-4)GlcNAc(b1-3)Gal(b1-4)GlcNAc(b1-3)Gal(b1-4)GlcNAc(b1-2)[Gal(b1-4)GlcNAc(b1-3)Gal(b1-4)GlcNAc(b1-3)Gal(b1-4)GlcNAc(b1-3)Gal(b1-4)GlcNAc(b1-6)]Man(a1-6)[Gal(b1-4)GlcNAc(b1-3)Gal(b1-4)GlcNAc(b1-3)Gal(b1-4)GlcNAc(b1-3)Gal(b1-4)GlcNAc(b1-2)Man(a1-3)]Man(b1-4)GlcNAc(b1-4)[Fuc(a1-6)]GlcNAc
# In short: as §1
# [19] = molecular target: Gal(b1-4)GlcNAc(b1-3)Gal(b1-4)GlcNAc(b1-3)Gal(b1-4)GlcNAc(b1-3)Gal(b1-4)GlcNAc(b1-3)Gal(b1-4)GlcNAc(b1-2)Man(a1-3)[Gal(b1-4)GlcNAc(b1-3)Gal(b1-4)GlcNAc(b1-3)Gal(b1-4)GlcNAc(b1-3)Gal(b1-4)GlcNAc(b1-3)Gal(b1-4)GlcNAc(b1-2)Man(a1-6)]Man(b1-4)GlcNAc(b1-4)[Fuc(a1-6)]GlcNAc
# In short: as §1
# [20] = molecular target: Gal(b1-4)GlcNAc(b1-6)GalNAc
# In short: as §1
# [21] = molecular target: Gal3S(b1-4)[Fuc(a1-3)]GlcNAc
# In short: as §1
# [22] = molecular target: Gal3S(b1-4)[Fuc(a1-3)]GlcNAc6S
# In short: as §1
# [23] = molecular target: GalNAc(b1-4)GlcNAc(b1-2)Man(a1-3)[GalNAc(b1-4)GlcNAc(b1-2)Man(a1-6)]Man(b1-4)GlcNAc(b1-4)GlcNAc
# In short: as §1
# [24] = molecular target: GalNAc(b1-4)GlcNAc(b1-3)GalNAc(b1-4)GlcNAc
# In short: as §1
# [25] = molecular target: GlcNAc(a1-4)Gal(b1-4)GlcNAc
# In short: as §1
# [26] = molecular target: GlcNAc(b1-2)[GlcNAc(b1-4)]Man(a1-3)[GlcNAc(b1-2)Man(a1-6)]Man(b1-4)GlcNAc(b1-4)GlcNAc
# In short: as §1
binder,measurement,setting,value
B1,glycan array binding signal (z-score),[1],-0.337
same,glycan array binding signal (z-score),Fuc(a1-2)Gal(b1-3)GlcNAc,-0.324
same,glycan array binding signal (z-score),[2],7.29
same,glycan array binding signal (z-score),[3],-0.463
same,glycan array binding signal (z-score),[4],-0.241
same,glycan array binding signal (z-score),[5],3.47
same,glycan array binding signal (z-score),[6],-0.226
same,glycan array binding signal (z-score),[7],8.53
same,glycan array binding signal (z-score),[8],-0.379
same,glycan array binding signal (z-score),[9],4.38
same,glycan array binding signal (z-score),Gal(a1-3)Gal(b1-4)Glc,-0.175
same,glycan array binding signal (z-score),[10],0.287
same,glycan array binding signal (z-score),Gal(a1-3)GalNAc,-0.348
same,glycan array binding signal (z-score),[11],-0.428
same,glycan array binding signal (z-score),[12],2.13
same,glycan array binding signal (z-score),[13],-0.389
same,glycan array binding signal (z-score),Gal(b1-3)GlcNAc,-0.43
same,glycan array binding signal (z-score),[14],4.42
same,glycan array binding signal (z-score),[15],-0.385
same,glycan array binding signal (z-score),[16],3.44
same,glycan array binding signal (z-score),[17],6.31
same,glycan array binding signal (z-score),[18],3.38
same,glycan array binding signal (z-score),[19],7.11
same,glycan array binding signal (z-score),[20],-0.178
same,glycan array binding signal (z-score),[21],-0.303
same,glycan array binding signal (z-score),[22],-0.27
same,glycan array binding signal (z-score),[23],-0.253
same,glycan array binding signal (z-score),[24],0.352
same,glycan array binding signal (z-score),[25],-0.445
same,glycan array binding signal (z-score),[26],-0.415
